Reference: article PMC4336329 (PLoS ONE, 2015)
About 14,000 (4.5%) of roughly 310,000 compounds showed an effect of 50% or more. Effects have a minus sign here. The full list was thinned out, with strong results kept by preference.

target: human ether-à-go-go-related gene (hERG) potassium channel (human, UniProt Q12809); assay: primary screen, population patch clamp on CHO cells stably expressing hERG; higher = less effect of the substance
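Further: peak tail current of the secondary pulse compared with the same well before compound.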

Sequence of human ether-à-go-go-related gene (hERG) potassium channel (Q12809 whole entry, looked up): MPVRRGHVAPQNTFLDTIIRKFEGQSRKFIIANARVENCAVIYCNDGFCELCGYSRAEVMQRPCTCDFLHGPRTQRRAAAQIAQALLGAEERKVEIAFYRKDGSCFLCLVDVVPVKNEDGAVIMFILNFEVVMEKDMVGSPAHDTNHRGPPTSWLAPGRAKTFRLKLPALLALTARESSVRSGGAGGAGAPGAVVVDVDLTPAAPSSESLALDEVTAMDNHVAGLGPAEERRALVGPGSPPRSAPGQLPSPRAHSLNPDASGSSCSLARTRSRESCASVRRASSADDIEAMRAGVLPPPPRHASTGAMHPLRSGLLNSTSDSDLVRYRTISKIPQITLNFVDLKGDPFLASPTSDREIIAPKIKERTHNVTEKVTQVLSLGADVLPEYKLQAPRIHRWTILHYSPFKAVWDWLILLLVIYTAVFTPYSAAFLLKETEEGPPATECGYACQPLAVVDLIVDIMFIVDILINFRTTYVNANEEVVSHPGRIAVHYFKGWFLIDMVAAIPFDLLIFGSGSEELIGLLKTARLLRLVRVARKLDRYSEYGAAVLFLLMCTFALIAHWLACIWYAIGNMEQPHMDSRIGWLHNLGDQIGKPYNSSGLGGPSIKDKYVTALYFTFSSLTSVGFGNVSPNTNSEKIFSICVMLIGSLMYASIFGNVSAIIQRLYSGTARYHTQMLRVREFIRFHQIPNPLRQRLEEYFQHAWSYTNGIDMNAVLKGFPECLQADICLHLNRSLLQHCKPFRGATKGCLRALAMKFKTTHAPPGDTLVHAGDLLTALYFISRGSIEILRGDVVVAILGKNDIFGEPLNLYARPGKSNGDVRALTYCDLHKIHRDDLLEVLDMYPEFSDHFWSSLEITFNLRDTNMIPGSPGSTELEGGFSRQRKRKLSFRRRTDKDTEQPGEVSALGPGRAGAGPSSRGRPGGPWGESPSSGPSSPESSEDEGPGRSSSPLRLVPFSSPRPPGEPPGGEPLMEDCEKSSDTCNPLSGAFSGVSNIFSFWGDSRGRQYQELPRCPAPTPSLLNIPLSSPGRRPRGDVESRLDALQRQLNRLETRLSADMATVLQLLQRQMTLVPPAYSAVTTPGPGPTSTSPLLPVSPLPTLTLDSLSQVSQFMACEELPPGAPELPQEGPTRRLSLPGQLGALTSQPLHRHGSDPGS

SMILES | hERG current change (%, negative = inhibition) at 10uM
O=C(COC(=O)c1ccc(F)cc1F)Nc1ccc2[nH]c(=O)[nH]c2c1 | 10.3%
CC1Cc2cc(S(=O)(=O)N3CCCC(C(=O)N4CCCCC4)C3)ccc2N1C(=O)C1CC1 (centres unmarked) | -4.84%
Cc1ccc2nc(C)n(-c3ccc(F)cc3)c(=O)c2c1 | 21.3%
O=C(c1cc(COc2ccc(F)cc2Cl)on1)N1CCCCCCC1 | 0.909%
CNCC(=O)N1CCN(c2ncc(C(F)(F)F)cc2Cl)CC1.Cl | -22.3%
O=c1c(-c2ccc(Cl)cc2)coc2c(CN3CCCCC3)c(O)ccc12 | -32.7%
Cc1c(C(=O)NCC(C)C)sc2nc(-c3ccc(F)cc3)cn12 | -5.46%
CCc1cc2c(N3CCCCC3)ncnc2s1.Cl | -7.21%
CCOC(=O)c1nnn2c1nc(N1CCN(C)CC1)c1ccccc12 | -4.25%
COc1cc(C(=O)N2CCN(C(=O)c3cc(-c4ccc(Br)cc4)n[nH]3)CC2)cc(OC)c1OC | -73.3%
COC(=O)CCc1nc2cc(Cl)ccc2n(Cc2ccccc2)c1=O | -23.1%
CCS(=O)(=O)N1CCN(Cc2ccccc2OC)CC1.O=C(O)C(=O)O | 11.7%
O=C(CN(C1CCCCC1)S(=O)(=O)c1ccccc1)N1CCCC1 | -59.3%
O=CN1CCN(C(=O)c2ccc([N+](=O)[O-])cc2)CC1 | -22.3%
COCCCNC(=O)c1ccc(CS(=O)(=O)c2ccc(Br)cc2)o1 | -14.3%
CCn1c(=N)n(CCOc2ccc(OC)cc2)c2ccccc21 | -55.1%
CCOC(=O)c1ccc(NC(=S)N(CCN2CCCCCC2)Cc2cccs2)cc1 | -11.6%
CCc1cc(=O)oc2cc(OCC(=O)NCCCN3CCOCC3)c(Cl)cc12 | 4.59%
CCOC(=O)Cn1c(=O)oc2cc(S(=O)(=O)Nc3cc(OCC)ccc3OCC)ccc21 | -42.3%
COc1ccc(OCc2cc(C(=O)N3CCN(C4CCCC4)CC3)no2)c(Cl)c1 | -29.6%
O=C(CSc1nnc(-c2ccncc2)n1-c1ccccc1)NC1CC1 | 4.69%
CC1=C(C(=O)OCC(C)C)C2(O)C(=O)c3ccccc3C2(O)N1 (centres unmarked) | 3.4%
O=C(COc1ccccc1Cl)NCCCNC(=O)c1cnccn1 | 5.28%

SMILES | hERG current change (%, negative = inhibition) at 10uM
Cc1ccc(/C=N/Nc2ncnc3nc[nH]c23)cc1 | -18.6%
CC1(C)CC(=O)C2=C(C1)Oc1ncn(Cc3ccco3)c(=N)c1C2c1ccccc1 (centres unmarked) | -60.8%
CCc1ccc(-c2cc(C)no2)cc1S(=O)(=O)N1CCN(C(=O)c2ccco2)CC1 | -59.6%
COc1nc(OC)nc(N2CCC(C(=O)NCc3ccco3)CC2)n1 | -18.3%
N#CC1=C(SCc2ccccc2)NC(=O)C(C#N)C12CCCC2 (centres unmarked) | 1.97%
O=C(Nc1cccc(F)c1)N1C2CCC1CC(O)(c1cccnc1)C2 (centres unmarked) | 24.1%
COc1ccc(-c2[nH]ncc2CN(C)Cc2cccnc2)c(F)c1 | -1.66%
O=C(/C=C/c1ccc2c(c1)OCO2)c1c(O)n(CCc2ccccc2)c(=O)[nH]c1=O | 1.79%
CCC(C)N(CCNC(=O)CC1Oc2ccc(C)cc2NC1=O)C1CCCCC1 (centres unmarked) | -71.5%
CC1(c2nnc(Cc3ccccc3)o2)CC(c2ccc(Cl)cc2)=NO1 (centres unmarked) | -23.3%
O=C(Nc1ccc(N2CCN(C(=O)c3ccc(Cl)cc3)CC2)cc1)c1cc2ccccc2o1 | -0.396%
CCN1CCN(CC(O)COc2cccc(OC)c2)CC1.Cl (centres unmarked) | 3.43%
COCCCNC(=O)c1ccc(N(C)S(=O)(=O)c2ccc(OC)cc2)cc1 | -20.6%
CC(=O)NCCC(=O)Nc1cc(S(=O)(=O)N2CCOCC2)ccc1Oc1ccc(F)cc1 | -30.5%
COc1ccc(C2C(C#N)=C(N)Nc3onc(C(C)(C)C)c32)c(OC)c1 (centres unmarked) | 3.15%
COc1cccc(C(=O)NCC(c2ccco2)N2CCc3ccccc3C2)c1 (centres unmarked) | -17%
COc1ccc(N2CCN(C(=O)c3oc4ccccc4c3NC(=O)Cc3cccc(OC)c3)CC2)cc1 | -30.2%
COc1cc(CN2CCc3ccc(NC(=O)CCc4ccccc4OC)cc3C2)ccc1O | -37.3%
O=C(Nc1nnc(-c2ccccc2Cl)s1)c1ccccc1F | 10.9%
CCc1nn(CCCC(=O)N2CCc3ccccc3C2)c(=O)c2cc3occc3n12 | -29%
O=C(c1cccs1)N1CCCN(c2ncnc3scc(-c4ccccc4)c23)CC1 | -60.7%
O=C(NCCSc1ccc(Cl)cc1)c1ccc(CN2CCOCC2)cc1 | -58.5%
Cc1nc2ccccn2c1C(=O)N/N=C/c1ccc([N+](=O)[O-])cc1 | 2.88%

SMILES | hERG current change (%, negative = inhibition) at 10uM
C[C@H](NC(=O)N1CCn2c1nc1ccccc12)C(=O)NCc1ccccc1 | -13.6%
CC(Sc1nnc(C2CC2)n1C1CC1)C(=O)Nc1ccccc1C#N (centres unmarked) | -10%
Cc1noc(C)c1CSc1nc2ccccc2s1 | -10.1%
CCN1CCN(C(=S)Nc2ccc3nc(N4CCN(C)CC4)cc(C)c3c2)CC1 | -2.94%
Cc1sc2ncnc(N3CCN(CCOc4ccc(Cl)cc4)CC3)c2c1C | -9.02%
CCCCCC(=O)NNC(=O)Cc1ccc([N+](=O)[O-])cc1 | -1.38%
O=C(CSc1ccccc1)Nc1ccc(N2CCN(c3ccccc3)CC2)c(F)c1 | 10.9%
O=C(CN1CCN(CC(=O)Nc2cccc(F)c2)CC1)Nc1ccc(-c2ccccc2)cc1 | -28.6%
O=C(O)C1=C[C@@H](c2ccc(C(F)(F)F)cc2)C[C@@H](OCc2ccc(CO)cc2)O1 | 16.7%
O=C(c1ccco1)N1CCN(C(=O)c2cc(-c3ccncc3)nc3ccc(Br)cc23)CC1 | -72.7%
CCOC(=O)C1CCCN(CC(=O)Nc2c(C(=O)OC)[nH]c3ccccc23)C1 (centres unmarked) | -25.2%
Cc1ccc(C)c(C2=CSC3=NS(=O)(=O)CCN23)c1 | 12.3%
Cc1ccc(-n2c(/C=C/c3ccc4c(c3)OCO4)nc3ccccc3c2=O)cc1 | -50.4%
CCCn1c2ccccc2c2cn[nH]c(=O)c21 | 12%
CCN(CC)CC(O)Cn1c(-c2cccc(Cl)c2)nc2cc(C)c(C)cc21 (centres unmarked) | -62.8%
CCOCc1[nH]c(=S)[nH]c(=O)c1Cc1ccc(OCC(C)C)cc1 | 14%
CC(=O)SC(C)CC(=O)Nc1ccccc1 (centres unmarked) | 7.33%
CCN(CC)CCNC(=O)c1ccc(NC(=O)c2c(F)cccc2Cl)cc1 | -12.4%
COc1ccc2cc(C(=O)C3CCCN(Cc4ccccn4)C3)ccc2c1 (centres unmarked) | -66.2%
CCOC(=O)N1CCN(c2nc(-c3ccccc3)c3ccccc3n2)CC1 | 5.1%
C/C(=N\NC(=O)c1ccc(Br)cc1)c1cccnc1 | 5.22%
CCc1nnc(NC(=O)CCC(=O)NC2CC2)s1 | -50.5%
CCOc1ccc(S(=O)(=O)N(C)c2ccc(OCC(=O)N3c4ccc(C)cc4C4CN(C)CCC43)cc2)cc1 (centres unmarked) | -38.5%

SMILES | hERG current change (%, negative = inhibition) at 10uM
O=C(Cc1ccccc1)NCC(=O)Nc1ccccc1Br | 16.8%
Cc1ccc(S(=O)(=O)c2nc(-c3ccccc3)oc2N2CCC(C(N)=O)CC2)cc1 | -26.3%
Cc1ccccc1-c1nc(CN2CCC(C(=O)N3CCN(c4ccccn4)CC3)CC2)c(C)o1 | -62%
COc1ccc(CN2CCN(c3ccccn3)CC2)c(OC)c1C.O=C(O)C(=O)O | -37.1%
CCOc1ccc(NC(=O)c2ccc(N3CC4CC(C3)c3cccc(=O)n3C4)c(N)c2)cc1 (centres unmarked) | -21.7%
Cc1ccc(N2CC(C(=O)N3CCN(c4ccccc4)CC3)CC2=O)cc1 (centres unmarked) | -17.6%
CCC1CCC(N2CCN(c3ccc([N+](=O)[O-])cc3)CC2)CC1 (centres unmarked) | -79.8%
Cc1nn(Cc2ccccc2)c(=O)n1N(C)c1ncc(C(F)(F)F)cc1Cl | -7.74%
COc1ccc(-c2ncc(CN3CCC(CO)(Cc4cccc(OC)c4)CC3)cn2)cc1 | -4.79%
CCCC(=O)N(CCc1ccc(OC)cc1)Cc1nc2ccccc2c(=O)[nH]1 | -8.61%
CCc1ccc(Nc2n[n+](-c3ccccc3)c(-c3c(Cl)cccc3Cl)s2)cc1.[Cl-] | -27.5%
CN(C)CCCN(Cc1cc2cc3c(cc2[nH]c1=O)OCO3)C(=S)Nc1cccc(Cl)c1 | -45.7%
CN1CCN(C(=O)C2=C[C@@H](c3ccc(C(F)(F)F)cc3)C[C@@H](OCc3ccc(CO)cc3)O2)CC1 | -52.6%
O=C(/C=C/c1ccco1)Nc1sc2c(c1C(=O)O)CCC2 | -2.95%
Cl.c1ccc2c(c1)oc1c(NCCCN3CCOCC3)ncnc12 | -22.4%
Cc1c(C(=O)Nc2ccccc2)sc2nc(-c3ccccc3)cn12 | -4.89%
CCOC(=O)C1CCCN(C(=O)Cc2ccc(Cl)cc2)C1 (centres unmarked) | 6.9%
CNCc1cc2ccc(C)cc2[nH]c1=O | -33.1%
O=C(/C=C/c1cccc(Br)c1)NC1CCN(Cc2ccccc2)CC1 | -71.1%
C[n+]1c(-c2ccccc2)sc2ccccc21.[O-][Cl+3]([O-])([O-])[O-] | 23.1%
Cc1ccc2nc3c(c(N)c2c1)CCN3C.O=C(O)C(=O)O | -33.1%
O=C(Cn1c(=O)cnc2ccccc21)N1CCCc2ccccc21 | 10.8%
COc1ccc(CN2CCNC(=O)C2CC(=O)NC2CCCCCCC2)cc1C (centres unmarked) | 15.8%
